Results on 33 compounds are retold here after PubChem BioAssay AID1345085 (National Center for Advancing Translational Sciences (NCATS), 2018).

Records with an inconclusive call do not appear. Activity calls are given as the source filed them. Calls come from the whole dose curve; as a rule, active = well fitted cell-killing curve with a large enough effect; inconclusive = small, poorly fitted or top-dose-only effect, or effect the other way; inactive = no such curve, though single readings can be large or run the other way. *1 amine or outer side, *2 acyl side, *3 side chain or, on linkers, in order; H or OH if unused. Where a SMILES comes first, the peptide text is derived from it. Bridges are numbered along the chain shown (N, C = ends). Roman numbers before positions name the chains, in order. [ ]: non-standard residue; d: D form. Actinocin(9to1) = Cc1c2oc3c(C)ccc(C(=O)[*:1])c3nc-2c(C(=O)[*:2])c(N)c1=O; NMeV = CN[C@H](C(=O)O)C(C)C; Sar = CNCC(=O)O
Potency is the fitted concentration of half-maximal effect.

This test concerns JEG-3. In words: Confirmatory qHTS for gynecologic anti-cancer compounds from libraries of approved drugs and bioactive compounds. Note: nearly all actives have a fitted effect of over 55% in size. Particulars: gynecologic cancer cell panel viability, ATPlite luminescence, 48 h; series mostly up to 57.6 µM. A digest of the protocol: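 ATP-based luminescent viability (ATPlite) after 48 h drug treatment at 37 °C, 5% CO2, across 57.5 uM–0.977 nM in 1:3 steps. Cells seeded at 1,000 per well 16 h beforehand; IC50 values computed, HEK 293T as selectivity control.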
On the technique in general: Quantitative high-throughput screening tests each substance at several concentrations.
With `O=c1[nH]c(=O)n([C@H]2C[C@H](O)[C@@H](CO)O2)cc1Br`, the Potency entry is “inactive”.
Take `CN[C@@H](C)C(=O)N[C@H]1CN(C(=O)CC(C)C)CC[C@H]2CC[C@@H](C(=O)NC(c3ccccc3)c3ccccc3)N2C1=O`: the Potency entry was “inactive”.
In the case of `CCc1c2c(nc3ccc(O)cc13)-c1cc3c(c(=O)n1C2)COC(=O)[C@]3(O)CC`, the Potency was 0.122 µM (active).
For the compound `CC[C@]1(O)C[C@H]2CN(CCc3c([nH]c4ccccc34)[C@@](C(=O)OC)(c3cc4c(cc3OC)N(C=O)[C@H]3[C@@](O)(C(=O)OC)[C@H](OC(C)=O)[C@]5(CC)C=CCN6CC[C@]43[C@@H]65)C2)C1`, the Potency is 0.193 µM (active).
For `O=C(NOC[C@H](O)CO)c1ccc(F)c(F)c1Nc1ccc(I)cc1F`, the Potency result was “inactive”.
Regarding `CC[C@@]1(O)C(=O)OCc2c1cc1n(c2=O)Cc2c-1nc1ccccc1c2/C=N/OC(C)(C)C`, the Potency was 0.0217 µM (active).
The figure for `COc1ccc(OC)c(-c2nnc3ccc(-c4ccc(OC)c(O[C@@H]5CCOC5)c4)nn23)c1` is 4.85 µM (active); for `COc1cc2ncnc(Nc3ccc(F)c(Cl)c3)c2cc1OCCCN1CCOCC1` it is “inactive”.
Turning to `Oc1cn2c(n1)Nc1ccc(Cl)c(Cl)c1C2`, the Potency entry was “inactive”.
Then `Cc1[nH]c2ccccc2c1CCNCc1ccc(/C=C/C(=O)NO)cc1`, with 0.193 µM (active); and `CC1=C(/C=C/C(C)=C/C=C/C(C)=C/C(=O)Nc2ccc(O)cc2)C(C)(C)CCC1`, with 21.7 µM (active).
Take `Cc1nc(N)sc1-c1ccnc(Nc2ccc(N3CCOCC3)cc2)n1`: the Potency is 13.7 µM (active).
Then `Cc1cnc(Nc2ccc(OCCN3CCCC3)cc2)nc1Nc1cccc(S(=O)(=O)NC(C)(C)C)c1`, with 24.3 µM (active); and `CN1CCN(CCOc2cc(OC3CCOCC3)c3c(Nc4c(Cl)ccc5c4OCO5)ncnc3c2)CC1`, with “inactive”.
For `Fc1cc(-c2cccc3ncc(-c4cnn(C5CCNCC5)c4)nc23)cc(F)c1CN1CCOCC1`, the Potency is 30.6 µM (active).
The figure for `CCC1=CC2CN(C1)Cc1c([nH]c3ccccc13)[C@@](C(=O)OC)(c1cc3c(cc1OC)N(C)[C@H]1[C@@](O)(C(=O)OC)[C@H](OC(C)=O)[C@]4(CC)C=CCN5CC[C@]31[C@@H]54)C2` (stereo partly drawn) is 0.0943 µM (active); for `C1CCC(C(CC2CCCCN2)C2CCCCC2)CC1` (stereo not drawn) it is 27.3 µM (active).
The figure for `COCCOc1nc(-c2ccc(Cl)c(Cl)c2)n(-c2ccc(NC(=O)CCl)cc2)n1` is 19.3 µM (active); for `O=c1c2ccccc2nc2n1CCc1c-2[nH]c2ccccc12` it is “inactive”; for `O=C(O)C1(Cc2cccc(Nc3nccs3)n2)CCC(Oc2cccc(Cl)c2F)CC1` (stereo not drawn) it is “inactive”.
As to `CC(C)C[C@H](NC(=O)[C@@H](NC(=O)c1cccc(-c2ccccc2)n1)[C@@H](C)O)B(O)O`, the Potency was 1.53 µM (active).
As to `O=C(c1ccc(/C=C/c2n[nH]c3ccccc23)cc1)N1CCNCC1`, the Potency was 24.3 µM (active).
The figure for `CC(C)c1nn(-c2c(Cl)cccc2Cl)c2nc(Cc3ccc(OCCO)cc3)[nH]c(=O)c12` is 0.0685 µM (active); for `Cc1c2oc3c(C)ccc(C(=O)N[C@@H]4C(=O)N[C@H](C(C)C)C(=O)N5CCC[C@H]5C(=O)N(C)CC(=O)N(C)[C@@H](C(C)C)C(=O)O[C@@H]4C)c3nc-2c(C(=O)N[C@@H]2C(=O)N[C@H](C(C)C)C(=O)N3CCC[C@H]3C(=O)N(C)CC(=O)N(C)[C@@H](C(C)C)C(=O)O[C@@H]2C)c(N)c1=O` (I: T[dV]P[Sar][NMeV] / II: T[dV]P[Sar][NMeV]; ester I:1-I:C, II:1-II:C; linker I:N-II:N via Actinocin(9to1)) it is 1.09 µM (active); for `CN(C)C(CCOc1cccc2ccccc12)c1ccccc1` (stereo not drawn) it is “inactive”.
Then `O=C(NCC(O)CO)c1ccncc1Nc1ccc(I)cc1F` (stereo not drawn), with “inactive”.
Then `COc1cc2nccc(Oc3ccc(NC(=O)C4(C(=O)Nc5ccc(F)cc5)CC4)cc3)c2cc1OC`, with 10.9 µM (active); and `CCS(=O)(=O)c1cccc(-c2cc(C(=O)NC3CCN(C)CC3)c(C)c3[nH]c4ncc(C)cc4c23)c1`, with 2.67 µM (active); and `O=C(Nc1cccnc1)N1CCC(Cc2cccc(Oc3ccc(C(F)(F)F)cn3)c2)CC1`, with 7.69 µM (active).
Regarding `CN(C)c1ccc(-c2nc3ncc(Cl)c(N4CCN(CC(=O)Nc5nccs5)CC4)c3[nH]2)cc1`, the Potency entry is “inactive”.
`CC(C)CC(=O)Nc1n[nH]c2c1CN(C(=O)C1CCN(C)CC1)C2(C)C`: the Potency was 1.09 µM (active).
As to `CCCCc1oc2ccccc2c1C(=O)c1cc(I)c(OCCN(CC)CC)c(I)c1`, the Potency was 70.8 µM (active).
The figure for `NC(=O)c1ccc2nc(-c3ccc(Oc4ccc(Cl)cc4)cc3)[nH]c2c1` is 21.7 µM (active).
